# Measurements taken from the supplement of paper PMC3334620.
# The full ranking holds about 33,000 sequences; the median of “E-score (-0.5 to 0.5)” is about -0.016, and the highest 2% start at about 0.31. For the sample, the highest values were picked, then their nearest neighbours and some sequences at random.
# Biological target: Cst6 (UniProt P40535)
# Experiment: PBM E-score (8-mer binding enrichment) (E-score (-0.5 to 0.5)); higher = stronger / more preferred TF binding
# Settings: protein concentration: 200 nM; construct: GST-DNA-binding domain
# Protocol: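 Universal 'all 10-mer' protein binding microarrays (Agilent AMADID 015681) probed with GST-tagged S. cerevisiae TFs (full-length or DBD) made by in vitro transcription/translation (PURExpress), about 100-200 nM. Bound TF was detected with fluorescent anti-GST. Each ungapped 8-mer (which stands for itself and its reverse complement) is scored by the PBM enrichment score (E-score), a modified Wilcoxon-Mann-Whitney statistic from -0.5 to +0.5, computed with the Universal PBM Analysis Suite. Scale: above 0.35 generally sequence-specific binding.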
# Chain of UniProt P40535 (P40535 whole entry): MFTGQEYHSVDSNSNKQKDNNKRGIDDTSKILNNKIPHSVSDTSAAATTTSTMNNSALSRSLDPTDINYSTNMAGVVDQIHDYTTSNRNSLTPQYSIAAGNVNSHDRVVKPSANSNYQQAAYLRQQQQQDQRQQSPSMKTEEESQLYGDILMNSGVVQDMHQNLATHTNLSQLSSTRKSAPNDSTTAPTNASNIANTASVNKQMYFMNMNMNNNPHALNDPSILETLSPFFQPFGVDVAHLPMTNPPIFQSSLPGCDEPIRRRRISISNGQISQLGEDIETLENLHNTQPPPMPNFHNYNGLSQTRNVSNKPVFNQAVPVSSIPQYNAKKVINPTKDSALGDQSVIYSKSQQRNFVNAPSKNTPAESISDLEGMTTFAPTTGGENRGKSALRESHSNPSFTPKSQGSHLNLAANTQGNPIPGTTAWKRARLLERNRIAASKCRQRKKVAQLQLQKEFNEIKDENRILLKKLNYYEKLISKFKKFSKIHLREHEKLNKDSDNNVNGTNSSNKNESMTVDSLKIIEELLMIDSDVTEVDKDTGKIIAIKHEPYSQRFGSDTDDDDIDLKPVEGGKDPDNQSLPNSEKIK
row,Sequence,PBM E-score
1,AACGTAGC,0.0195
2,CTTCGATA,0.178
3,GTTCGTCA,0.269
4,CATGATGG,-0.0379
5,CCTCACCC,0.0853
6,CGGAAGCA,0.151
7,ATTTCGAG,0.0911
8,CGCGTCAC,0.418
9,GTTTAATA,0.202
10,CTGGGACA,-0.219
11,CTTATTAC,0.231
12,ACAAAAGT,0.164
13,AATAAATA,0.39
14,GTATGTTA,0.182
15,ATCAAACA,0.107
16,CATGAAAG,0.082
17,CGTACGTA,0.306
18,CAATTACG,0.346
19,ATCTTCTC,-0.0503
20,GCCCACGC,-0.238
21,AATATATG,0.171
22,CATATATA,0.272

row,Sequence,PBM E-score
1,ACATCAGT,0.218
2,AAATTACC,0.199
3,ATGGTGAG,0.0691
4,AATTATTC,0.219
5,CTCCCACC,-0.335
6,ATTGAAAC,0.194
7,GGAGTTTA,0.00491
8,AATTATGG,0.0357
9,ACATCAGA,0.16
10,CACCTCGA,0.119
11,ACGTACGG,0.149
12,CATGAGAG,0.0742
13,AGCGCCGG,-0.102
14,AGGACGTG,-0.088
15,GACACTAC,0.0584
16,CTACCGTA,0.0736
17,AAACGGCT,0.105
18,CGTTATGA,0.0852
19,CGTGATGA,0.297
20,GAGTTTCC,-0.137
21,GTACCAGA,-0.199
22,CTATGACA,0.264

row,Sequence,PBM E-score
1,CACCTGGA,-0.135
2,CGTTTAAG,0.0111
3,CCAGTGTC,-0.108
4,TCATTAAA,0.352
5,CGGCATAA,0.135
6,ATCATACA,0.268
7,AAACAGGA,0.0722
8,CAATGGCC,-0.314
9,CAATATTA,0.215
10,TCGTATAA,0.145
11,TAATATTA,0.391
12,CTGACCTC,0.0456
13,CTCATTAC,0.25
14,CCGTGACA,0.15
15,ACAAGTAA,-0.0276
16,CTACGTGA,0.0384
17,GCGATGAA,0.0225
18,ATTATGAC,0.394
19,CATCATCG,0.333
20,AATGTCAT,0.356
21,CACATCAA,0.162
22,GATGACGC,0.473

row,Sequence,PBM E-score
1,GACACGCC,0.0155
2,TATGCTAA,0.0861
3,GCACCTGC,-0.114
4,CCGCGCGC,0.151
5,ATGGAGCA,0.0798
6,CGTCAATA,0.349
7,ACGTCACG,0.49
8,AATGACAG,0.167
9,TATGATGA,0.337
10,AACGTCGG,-0.174
11,ACTACGTC,0.157
12,GGGTACCC,-0.239
13,AGGTCAAC,-0.0368
14,CATACGAA,0.154
15,GGAAATGA,0.195
16,AATTATGA,0.359
17,TATTAATA,0.0736
18,ACGTAAAT,0.385
19,AGCGTCAC,0.332
20,GACACCAC,-0.0664
21,ATCATAAA,0.195
22,CCATCATC,0.146

row,Sequence,PBM E-score
1,CTTATGAC,0.368
2,CGAGCTCA,-0.0803
3,GTGCGTGA,0.136
4,ATGATGTG,0.333
5,CCTTCCGA,-0.149
6,ACGCCGAC,0.0423
7,CTCACGTC,0.14
8,GAGCCTGC,-0.173
9,GACATTGA,0.096
10,CATATGAC,0.366
11,CAAACCTG,0.0584
12,CGGTCCGC,-0.198
13,TATAGTAA,0.161
14,AATATAAA,0.331
15,ATCGGAGA,-0.197
16,CGATGTAA,0.117
17,CACGTCTC,-0.097
18,AGTGATGC,0.317
19,ACACACAC,0.0991
20,AAGTTCAC,-0.0134
21,CCGTCATC,0.385
